Values joined by “and” are separate entries in the source; they are usually repeats but may differ in a detail not shown here. Identical values can stand only once. Hit rate of the full screen: of about 16,000 compounds, about 4,000 (25%) were called active. About 26% were inconclusive and are not listed. Calls come from the whole dose curve; as a rule, active = well fitted curve in the direction sought with a large enough effect; inconclusive = small, poorly fitted or top-dose-only effect, or effect the other way; inactive = no such curve, though single readings can be large or run the other way. These entries were drawn from the full list. A structure can be active in one record and inactive in another.

A word on the AC50: it is the concentration at which the activity in the assay is half-maximal.
% is set by controls: 0 for no effect and ±100 for the full control effect.

Cytochrome P450 2C9 (Homo sapiens), sequence (P11712 whole entry, looked up): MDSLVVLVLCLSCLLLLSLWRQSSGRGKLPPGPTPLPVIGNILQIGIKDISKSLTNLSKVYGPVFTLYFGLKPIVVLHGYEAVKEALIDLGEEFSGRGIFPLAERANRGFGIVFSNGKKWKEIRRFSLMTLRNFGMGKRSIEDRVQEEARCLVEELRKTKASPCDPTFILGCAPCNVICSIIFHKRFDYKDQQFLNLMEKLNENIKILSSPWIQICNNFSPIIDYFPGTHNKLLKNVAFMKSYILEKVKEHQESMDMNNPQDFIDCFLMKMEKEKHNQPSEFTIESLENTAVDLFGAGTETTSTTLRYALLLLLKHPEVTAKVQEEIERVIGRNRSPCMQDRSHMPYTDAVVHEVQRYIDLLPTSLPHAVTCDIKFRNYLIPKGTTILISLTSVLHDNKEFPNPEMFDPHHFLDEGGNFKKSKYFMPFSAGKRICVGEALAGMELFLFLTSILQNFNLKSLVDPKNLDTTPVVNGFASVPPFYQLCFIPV

The test concerns the target Cytochrome P450 2C9 (Homo sapiens) (UniProt P11712). As to the kind of experiment: Cytochrome panel assay with activity outcomes. The conditions noted are these: recombinant CYP, pro-luciferin dealkylation, luminescence, p450-cyp2c9; series mostly up to 57.1 µM.
With `C=CCOC(=O)C1=C(C)NC(SCC(=O)OCC)=C(C#N)C1c1ccc(C)cc1` (stereo not given), the AC50 was 7.94 µM (active).
In the case of `CC(=O)NCCNc1ncnc2ccc(-c3ccc(C(=O)N(C)C)cc3)cc12`, the activity, negative = inhibition is 3.47% [at 2.29 µM] (inactive).
Take `COc1ccc(C2/C(=C(/O)c3ccc4c(c3)CC(C)O4)C(=O)C(=O)N2CCN2CCOCC2)cc1` (stereo not given): the AC50 result is “inactive”.
Take `CCSc1nc2c(c(=O)[nH]1)C(c1ccncc1)C(C(=O)OC(C)C)=C(C)N2` (stereo not given): the AC50 was 2.82 µM (active).
As for `Cc1cc(N=Cc2c(CO)cnc(C)c2O)c(N=Cc2c(CO)cnc(C)c2O)cc1C.[Zn]`, the activity, negative = inhibition is -15.6% [at 11.4 µM] (inactive).
Take `Cc1c(S(=O)(=O)O)ccc(N=Nc2c(O)c(C(=O)O)cc3ccccc23)c1Cl`: the activity, negative = inhibition is -11.1% [at 11.4 µM] (inactive).
On to `CCC(=O)OCC(=O)[C@@]1(OC(=O)CC)[C@H](C)C[C@@H]2[C@H]3CCC4=CC(=O)C=C[C@]4(C)[C@]3(Cl)[C@@H](O)C[C@@]21C`, for which the activity, negative = inhibition was -6.62% [at 25.6 µM] (inactive).
In the case of `O=C(O)CCc1nc(-c2ccccc2-n2cccc2)no1`, the activity, negative = inhibition is -3.02% [at 11.4 µM] (inactive).
On to `Cc1cccc(CNc2nc(-c3ccccc3CN(C)C)nc3ccccc23)c1`, for which the activity, negative = inhibition is -1.33% [at 2.29 µM] (inactive).
Take `Cc1cc(NC(=O)CSc2nnc(-c3ccccc3)n2Cc2ccco2)no1`: the AC50 was 10 µM (active).
For the molecule `COc1cccc(Nc2ncc3nc(-c4cc(F)cc(F)c4)c(=O)n(CCC#N)c3n2)c1`, the AC50 entry is “inactive”.
On the same count and under the same terms, the same measure for `O=C(NCc1ccccc1)C(c1cccs1)N(Cc1cccs1)C(=O)c1cnccn1` (stereo not given): 15.8 µM (active).
Regarding `Cn1c(CNC(=O)Nc2ccccc2)nnc1SCc1ccccc1`, the AC50 was 8.91 µM (active).
With `COc1ccc2c(c1)N(CC[C@H]1CCCCN1C)c1ccccc1S2`, the activity, negative = inhibition is -3.81% [at 11.4 µM] (inactive).
Consider `CN1CCN(c2ncc3nc(-c4ccccc4)c(=O)n(Cc4ccc(F)cc4)c3n2)CC1`, for which the AC50 result is “inactive”.
The same measure, in the same setting: the value for `CCOC(=O)CSC1=NC(=O)/C(=C\c2ccc(Cl)cc2)S1` was 1.26 µM (active); that for `NCCNS(=O)(=O)c1cccc2cnccc12` was “inactive”.
As for `CC[C@H]1CN(C)[C@H]2Cc3c([nH]c4ccccc34)C(=O)C[C@H]1[C@H]2C(=O)OC`, the activity, negative = inhibition is -5.96% [at 11.4 µM] (inactive).
For the molecule `CCc1ccc(C(=O)COC(=O)C(Cc2ccccc2)NC(=O)C2CCC(C)CC2)cc1` (stereo not given), the AC50 entry is “inactive”.
With `C[C@@H]1O[C@H](O[C@@H]2[C@@H](Oc3cc(O)c4c(c3)O[C@H](c3ccc(O)cc3)CC4=O)O[C@@H](CO)[C@@H](O)[C@H]2O)[C@@H](O)[C@H](O)[C@@H]1O`, the activity, negative = inhibition is -28.2% [at 25.6 µM] (inactive).
As to `CCN(CC)CCOc1ccc(Cc2ccccc2)cc1`, the concentration at half-maximal activity (AC50) was 15.8 µM (active).
Consider `O=C(O)CNC(=O)[C@@H](CS)Cc1ccccc1`, for which the activity, negative = inhibition is 11.8% [at 25.6 µM] (inactive).
Turning to `CCOC(=O)C1CCCN(C(=O)C2CCN(S(=O)(=O)N3CCC4(CC3)OCCO4)CC2)C1` (stereo not given), the AC50 entry was “inactive”.
The same measure, in the same setting: the value for `CSc1ccc2c(c1)N(CC[C@H]1CCCCN1C)c1ccccc1S2` was “inactive”; that for `CC(C)CC(=O)N1CCN(Cc2cccc(F)c2)CC1` was 0.0251 µM (active).
For `Fc1cccc(NC(=S)NCCCN2CCOCC2)c1`, the AC50 result is “inactive”.
On the same count and under the same terms, the same measure for `COc1cc(/C=N/Nc2snc(SC)c2C#N)cc(OC)c1OC`: 4.47 µM (active); for `COc1ccc(-n2c(=O)c(-c3cc(F)cc(F)c3)nc3cncnc32)cc1`: “inactive”; for `COc1n[nH]c2nncnc12`: “inactive”.
On to `Nc1ccc(S(=O)(=O)NC(=O)c2ccccc2)cc1`, for which the AC50 entry was “inactive”.
As to `O=C(CN1CCN(S(=O)(=O)c2ccc(F)cc2)CC1)Nc1ccc(Cl)c(C(F)(F)F)c1`, the AC50 entry is “inactive”.
Same read-out and setting: the value for `Cc1cc(C)n(-c2cc(N3CCN(C(=O)c4ccc(C(C)(C)C)cc4)CC3)ccc2[N+](=O)[O-])n1` was 3.98 µM (active).
Consider `CC(C)CN1CCC2(CC1)CCN(C(=O)c1cccn1C)CC2`, for which the AC50 entry is “inactive”.
Still for that read-out and setting: the same measure for `C=CCN1CCc2cc(O)c(O)cc2[C@H](c2ccccc2)C1`: “inactive”; for `COCCCN1C(=O)C(=O)/C(=C(/O)c2ccc(OC)cc2C)C1c1cccnc1` (stereo not given): “inactive”.
For the molecule `O=C(COC(=O)c1cccc(S(=O)(=O)N2CCN(c3ccccc3)CC2)c1)NCc1ccco1`, the AC50 was 2.24 µM (active).
In the case of `OCCN(CO)CO`, the activity, negative = inhibition is -10.4% [at 11.4 µM] (inactive).
For the molecule `CSc1nc2ccccc2cc1/C=C(\C#N)c1ccc(Cl)cc1Cl`, the AC50 was 25.1 µM (active).
Turning to `CCOc1ccc(/C(O)=C2\C(=O)C(=O)N(CCOCCO)C2c2ccccc2OC)cc1` (stereo not given), the AC50 result was “inactive”.
The same measure, in the same setting: the same measure for `Cc1ncc(CO)c(CO)c1O`: “inactive”.
On the same count and under the same terms, the value for `CC(C)(C)NC[C@H](O)COc1cccc2c1CCCC2=O` was “inactive”.
As for `COc1ccccc1-c1ccc2ncnc(NCc3cnc(C)cn3)c2c1`, the activity, negative = inhibition is -18.5% [at 2.29 µM] (inactive).
For the molecule `Cc1nn(Cc2ccc(Cl)cc2)c(C)c1NC(=O)CSc1nc2c(c(C(F)(F)F)n1)CCc1ccccc1-2`, the AC50 was 1.41 µM (active).
On to `c1cc(CNCCN2CCNCC2)ccn1`, for which the activity, negative = inhibition is -4.43% [at 11.4 µM] (inactive).
For the molecule `Cc1ccc(-n2cnc(=O)c3cccnc32)cc1`, the AC50 result was “inactive”.
Take `O=C1N=C(N2CCC(Cc3ccccc3)CC2)S/C1=C/c1cn[nH]c1-c1ccccc1`: the AC50 was 0.447 µM (active).
With `O=C(NCCOC12CC3CC(CC(C3)C1)C2)c1cccc(Br)c1`, the AC50 was 14.1 µM (active).
For `CC(=O)N1CCC2(CCCN(c3ccccc3)C2)CC1`, the AC50 entry is “inactive”.
Take `Cc1ccc(Nc2c([N+](=O)[O-])ccc3c2=NC2(CCCCC2)N=3)cc1`: the AC50 is 5.01 µM (active).
Take `CCOC(=O)C1CCCN(C(=O)CSCc2ccccc2)C1` (stereo not given): the AC50 is 10 µM (active).
Still for that read-out and setting: the value for `COc1cccc([C@@H]2Oc3ccc(OC)cc3/C(=N/OC[C@@H](C)[C@H](OCc3ccccc3)C(C)C)[C@@H]2O)c1` was 3.98 µM (active); that for `Nc1nc(Cl)cc(N2CCOCC2)n1` was “inactive”.
Same read-out and setting: the value for `O=C1c2cccc3c(Nc4ccccc4Cl)c([N+](=O)[O-])cc(c23)C(=O)N1CCO` was 2.82 µM (active).
For `CN(C)CCC[C@@]1(c2ccc(F)cc2)OCc2cc(C#N)ccc21`, the AC50 entry is “inactive and 3.16 µM (active)”.
Take `CCCC1C(=O)N(c2ccccc2)C1c1ccccc1` (stereo not given): the AC50 was 10 µM (active).
As for `COc1nc(OCCNC(C)=O)nc(N(C)C)n1`, the AC50 entry is “inactive”.
Regarding `N#Cc1cccc(-c2cncnc2-n2ccnc2)c1`, the activity, negative = inhibition was 12.2% [at 2.29 µM] (inactive).
In the case of `Cn1ncc(C#N)c1/N=C/N1CCCCCC1`, the AC50 result is “inactive”.
The same measure, in the same setting: the same measure for `COc1cc2cc3c4cc(OC)c(OC)cc4cc[n+]3c(C)c2cc1OC`: “inactive”; for `Cn1cc(-c2nc3cnc(N4CCNCC4)nc3n(CCc3ccccc3)c2=O)c2ccccc21`: 10 µM (active).

The record behind these values is PubChem BioAssay AID1851 (National Center for Advancing Translational Sciences (NCATS), 2009).
